Among the data in PubChem BioAssay (NCI) are growth values, retold here.

Molecules are shown by their SMILES. The panel holds about 83,000 compounds, 20% with a hit somewhere; the sample as a whole holds those more often.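 Step 1: grow cells in 96-well plates. Step 2: add test compound at a single concentration. Step 3: incubate 48 h. Step 4: record percent growth.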 A number with no mark means an inactive call. Activity calls are given as the source filed them. The calls were made as follows: active = growth percent below 10; inactive = the rest.

Assay in all cases: NCI-60 one-dose screen, 48 h (100 = growth as untreated, 0 = no growth, -100 = all killed)
What all share (conditions): 10 µM unless noted

Test [1] relates to HCT-15 colon.
The subject of test [2] is HT29 colon.
Test [3] concerns SNB-75 CNS.
Test [4] relates to SNB-19 CNS.
Test [5] concerns U251 CNS.
Test [6] relates to PC-3 prostate.
Test [7] deals with SK-MEL-5 melanoma.
In test [8] the test system is UACC-62 melanoma.
In test [9] the test system is LOX IMVI melanoma.
Test [10] deals with SK-MEL-28 melanoma.
Test [11] relates to SK-MEL-2 melanoma.
In test [12] the test system is EKVX NSCLC.
Test [13] has as its system SN12C renal.
Test [14] has as its system UO-31 renal.
Test [15] concerns TK-10 renal.
Test [16] has as its system ACHN renal.
The subject of test [17] is CAKI-1 renal.
For test [18], the system named is A498 renal.
For test [19], the system named is CCRF-CEM leukemia.
Test [20] concerns MOLT-4 leukemia.

Turning to `O=C(C[C@@]1(O)C(=O)Nc2c(Cl)ccc(Cl)c21)c1ccc(C2CC2)cc1`, the growth in test [1] was 19.1%; in test [2], 12.4%; in test [3] it was -29.9% (active); in test [4], 36.8%; in [5], 31.3%; in test [6], 31.4%. Further, the growth is 38.8% in [7]; 42.1% in [8]; 38.1% in [9]; 52.6% in test [10]; 43.1% in test [11]; 46.5% in test [12]. The growth in test [13] is 32.2%; in test [14] it was 37.9%; in test [15], 70.4%; in [16] it was 39.6%; in [17], 34.4%; in test [18] it was -32.7% (active). Besides, the growth in test [19] was 15.9%; in test [20], 18.9%.
In the case of `CC(C)(C)CC(C)(C)Nc1c(-c2ccc(-c3ccccc3)cc2)nc2cnccn12`, the growth was 84.5% in [1]; 30.5% in [2]; 88.7% in [3]; 94.3% in test [4]; 59.7% in test [5]; 65.4% in test [6]. The growth is 101% in test [7]; 75.9% in test [8]; 97.2% in test [9]; 100% in [10]; 72.2% in test [11]; 92.7% in [12]. In addition, the growth was 98.7% in [13]; 68.8% in test [14]; 86.6% in test [15]; 100% in test [16]; 76.1% in [17]; 75.9% in test [18]. For the same molecule, the growth in test [19] is 72.9%; in test [20], 62.5%.
For the molecule `NC(N)=N/N=C/c1ccc(Br)cc1`, the growth in [1] was 23.4%; in [2] it was 9.57% (active); in test [3], 34%; in test [4] it was 35.8%; in test [5], 25.4%; in [6], 27.8%. Further, the growth in [7] was 13.2%; in [8] it was 36.3%; in [9], 43%; in test [10] it was 58.9%; in [11], 77.8%; in [12] it was 62.4%. In addition, the growth in test [13] was 62.1%; in test [14] it was 47.4%; in [15], 13.9%; in [16], 44.5%; in test [17], 27.1%; in [18], 44.8%. In addition, the growth in test [19] was 32.6%; in test [20], 38.9%.
On to `CC[C@@H](C[C@H](CCO)c1ccccc1)c1cc2ccccc2o1`, for which the growth was 95.3% in [1]; 82.7% in test [2]; 79.9% in test [3]; 97.4% in [4]; 90.9% in test [5]; 78.8% in [6]. In addition, the growth in [7] was 106%; in test [8] it was 88.4%; in [9], 101%; in test [10], 102%; in test [11], 81.3%; in test [12] it was 103%. In addition, the growth in [13] was 95.8%; in test [14] it was 88.8%; in [15], 98.8%; in test [16] it was 99.1%; in test [17] it was 77.4%; in test [18], 104%. For the same molecule, the growth in test [19] is 90.7%; in test [20] it was 79.9%.
As for `COc1cc(C(=O)Nc2cc(O)c(CC=C(C)C)c(O)c2)cc2c1O[C@]1(C)CC[C@@H](O)C(C)(C)[C@H]1C2`, the growth in [1] is 13.3%; in [2] it was 1.4% (active); in test [3], 17.9%; in test [4] it was 53.4%; in test [5] it was 16.3%; in [6], 18.2%. The growth in [7] is -23.5% (active); in test [8], 8.82% (active); in [9], -12% (active); in [10], 30%; in [11] it was 12.9%; in [12] it was 36.6%. The growth in test [13] is 64.6%; in [14] it was -1.4% (active); in [15] it was 33.2%; in test [16], 26.4%; in test [17], 9.89% (active); in test [18] it was 16.7%. Besides, the growth in [19] was 2.18% (active); in test [20] it was -15.7% (active).
As for `CCOC(=O)Cc1csc2nc(-c3ccccc3)nn12`, the growth was 113% in test [1]; 106% in test [2]; 105% in test [3]; 90.2% in test [4]; 106% in [5]; 101% in test [6]. Also, the growth in test [7] was 107%; in [8], 98.6%; in [9], 89%; in test [10], 117%; in test [11], 114%; in test [12], 105%. Further, the growth in test [13] is 106%; in test [14] it was 97%; in [15], 126%; in test [16], 99.7%; in test [17], 111%; in [18], 90.4%. The growth in test [19] was 103%; in test [20], 111%.
Turning to `CCOC(=O)c1ccc(-c2ccc3cc(OC)ccc3c2)nc1C`, the growth is 99.2% in test [1]; 80.2% in test [2]; 110% in test [3]; 99.6% in [4]; 104% in test [5]; 100% in [6]. The growth in test [7] was 107%; in test [8], 85.2%; in test [9], 105%; in test [10], 91.5%; in test [11] it was 102%; in test [12], 99.4%. Further, the growth in [13] is 101%; in test [14], 93.9%; in [15], 84.3%; in test [16], 96.8%; in test [17] it was 114%; in [18], 99.8%. For the same molecule, the results for the growth in [19] and in test [20] were 95.3% and 78%, respectively.
For `O=C1c2ccccc2C2(c3ccc(O)cc3)c3ccccc3Oc3cccc1c32` (stereo not given), the growth in test [1] was 25.9%; in test [2], 7.07% (active); in test [3], 42.2%; in [4] it was 35.6%; in [5] it was 15.5%; in test [6], 21.6%. Besides, the growth is 16.9% in test [7]; 30.8% in test [8]; 28.3% in test [9]; 51.9% in test [10]; 25.4% in test [11]; 45.7% in test [12]. Also, the growth in [13] was 37.5%; in test [14] it was 45.7%; in test [15], 84.3%; in [16], 43.4%; in test [17], 45.9%; in test [18], 47.1%. Besides, the growth in [19] was 14.8%; in [20], 24.8%.
